Inconclusive results are not listed. Unmarked numbers belong to inactive results. Calls follow the shape of the dose curve; as a rule, active = well fitted curve in the direction sought with a large enough effect; inconclusive = small, poorly fitted or top-dose-only effect, or another doubt; inactive = no such curve, though single readings can be large or run the other way.
Each compound was assayed against Protein phosphatase 1D (Homo sapiens) (UniProt O15297) (assay: Rhodamine-PBP qHTS Assay for Modulators of WT P53-Induced Phosphatase 1 (WIP1) (AID 1347425; also: % of control where 0% means no effect)). Conditions: recombinant WIP1, Rhodamine-PBP phosphate fluorescence, real-time; series mostly up to 116 µM; activity change, negative = inhibition: at the top concentration.
Protein phosphatase 1D (Homo sapiens), sequence (O15297 whole entry, looked up): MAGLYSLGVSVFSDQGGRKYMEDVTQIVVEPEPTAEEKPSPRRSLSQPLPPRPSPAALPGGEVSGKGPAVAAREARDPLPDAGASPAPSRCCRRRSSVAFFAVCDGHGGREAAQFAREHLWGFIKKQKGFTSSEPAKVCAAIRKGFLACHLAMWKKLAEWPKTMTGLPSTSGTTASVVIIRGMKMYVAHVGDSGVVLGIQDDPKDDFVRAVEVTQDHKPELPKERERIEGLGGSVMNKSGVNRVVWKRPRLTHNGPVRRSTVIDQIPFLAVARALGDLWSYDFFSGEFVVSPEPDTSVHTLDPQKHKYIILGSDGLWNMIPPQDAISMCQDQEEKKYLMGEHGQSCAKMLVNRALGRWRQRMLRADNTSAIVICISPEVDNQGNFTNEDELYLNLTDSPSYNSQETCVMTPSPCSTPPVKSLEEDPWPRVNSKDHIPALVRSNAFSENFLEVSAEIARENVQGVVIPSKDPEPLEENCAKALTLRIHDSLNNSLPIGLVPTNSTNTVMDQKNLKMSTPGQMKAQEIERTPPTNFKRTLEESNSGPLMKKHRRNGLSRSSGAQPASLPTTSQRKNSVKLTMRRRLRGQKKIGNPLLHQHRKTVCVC
Text: Assay Provider (PI): Nathan Coussens Ph.D.
National Center for Advancing Translational Sciences (NCATS), Rockville, MD
National Institute of Health (NIH), Bethesda, Maryland
WT P53-Induced Phosphatase 1 (WIP1) is a member of the magnesium-dependent serine/threonine protein phosphatase (PPM) family and is induced by P53 in response to DNA damage. In several human cancers, the WIP1 protein is overexpressed, which is generally associated with a worse prognosis. Although WIP1 is an attractive therapeutic target, no potent, selective, and bioactive small-molecule modulator with favorable pharmacokinetics has been reported. Phosphatase enzymes are among the most challenging targets for small molecules because of the difficulty of achieving both modulator selectivity and bioavailability. Another major obstacle has been the availability of robust and physiologically relevant phosphatase assays that are suitable for high-throughput screening.
Here, we describe two orthogonal biochemical WIP1 activity assays that utilize phosphopeptides from native WIP1 substrates. We optimized a RapidFire MS assay to quantify the enzymatically dephosphorylated peptide reaction product in a 384-well format. Additionally, a redshifted Rhodamine-PBP fluorescence assay was optimized in a 1,536-well format to enable real-time WIP1 activity measurements through the detection of the orthogonal reaction product, Pi. We validated these two optimized assays by quantitative high-throughput screening against the National Center for Advancing Translational Sciences (NCATS) Pharmaceutical Collection and used secondary assays to confirm and evaluate inhibitors identified in the primary screen.
SEQUENCE No. (e.g., 1, 2, 3, etc.); […] (e.g., Cells, Incubation, Reagent, etc.); VALUE; DESCRIPTION
1; Reagent; 3 uL; WIP1 (6.7 nM), Rh-PBP (13.3 uM), columns 1-48
3; Library Compounds; 23 nL; NCATS Pharmaceutical Collection, column 5-48
4; Control Compounds; DMSO in column 2, GSK2830371 (57.5 uM, final) in 3-fold serial dilutions in column 3, GSK2830371 (1.15 uM, final) in column 4
5; Time; 1 hr; incubation
6; Detection; fluorescence (f0); ViewLux, excitation filter = 525 nm, emission filter = 598 nm
7; Reagent; 1 uL; VEPP-pS-QETFS (40 uM), columns 2-48
8; Detection; fluorescence (f1); ViewLux, excitation filter = 525 nm, emission filter = 598 nm
NOTES (numbers refer to sequence above)
1 & 2; Black medium binding Greiner 1536-well plates (# 789176-F); assay buffer: 50 mM Tris-HCl pH 7.5, 30 mM MgCl2, 1mM TCEP, 0.1 mM EGTA, 75 ug/mL BSA; dispensed with a BioRaptr liquid handler (Beckman Coulter).
3 & 4; Kalypsys pintool (equipped with 1536 pinhead, Wako USA) transfer. Tip wash sequence: DMSO, methanol, 3 sec vacuum dry.
5; Room temperature incubation.
7; VEPPL-pS-QETFS in assay buffer dispensed with a BioRaptr; final reaction conditions: 5 nM WIP1, 10 uM VEPPL-pS-QETFS, 10 uM Rh-PBP, 50 mM Tris-HCl pH 7.5, 30 mM MgCl2, 1 mM TCEP, 0.1 mM EGTA, 75 ug/mL BSA.
8; Measurement taken at 1 min intervals for 11 min. Delta readout = f1 - f0.

| SMILES | activity change, negative = inhibition |
| --- | --- |
| CC(C)(C)C(O)C(Oc1ccc(Cl)cc1)n1cncn1 (stereo not given) | 7.42% |
| O=[N+]([O-])c1ccc([As](=O)(O)O)cc1 | 4.09% [at 57.5 µM] |
| CCCCCCCCCCCCCCCC[N+](C)(C)C | 1.7% [at 57.5 µM] |
| ClC1=C(Cl)[C@]2(Cl)[C@@H]3[C@@H]4C[C@@H]([C@H]5O[C@@H]45)[C@@H]3[C@@]1(Cl)C2(Cl)Cl | -6.07% |
| Nc1ccc([N+](=O)[O-])cc1 | -1.18% |
| O=C(O)CCCOc1ccc(Cl)cc1Cl | -7.65% |
| O=[N+]([O-])c1cc([N+](=O)[O-])c2ccccc2c1 | 12.9% |
| CC1(C)CC/C(=C/c2ccc(Cl)cc2)C1(O)Cn1cncn1 (stereo not given) | 9.04% |
| CN[C@@H](C)[C@H](O)c1ccccc1 | 3.17% [at 57.5 µM] |
| COC(=O)c1cncn1C(C)c1ccccc1 (stereo not given) | -9.19% [at 57.5 µM] |
| CC[N+]1(CCOC(=O)C(O)(c2ccccc2)c2ccccc2)CCCCC1 | 12% [at 57.5 µM] |
| S=C(SSC(=S)N1CCCCC1)N1CCCCC1 | 16.1% [at 57.5 µM] |
| CC(Cc1ccc(O)cc1)NCC(O)c1cc(O)cc(O)c1 (stereo not given) | 2.55% [at 57.5 µM] |
| O=S(=O)(O)C(F)(F)C(F)(F)C(F)(F)C(F)(F)F | -11.3% |
| CCC1(CCC(C)C)C(=O)NC(=O)NC1=O | 9.51% |
| Oc1ccc2c3c1O[C@H]1[C@@H](O)C=C[C@H]4[C@@H](C2)NCC[C@@]341 | 1.9% |
| CC(O)CN1CCN(CC(=O)[O-])CCN(CC(=O)[O-])CCN(CC(=O)[O-])CC1.[Gd+3] (stereo not given) | -1.85% [at 57.5 µM] |
| CC(C)(C)NC[C@H](O)c1ccc(O)cc1Cl | 4.09% [at 57.5 µM] |
| CCOP(=O)(NC(C)C)Oc1ccc(SC)c(C)c1 (stereo not given) | 17.8% |
| O=S(=O)(c1ccc(Cl)cc1)c1ccc(Cl)cc1 | -9.01% |

| SMILES | activity change, negative = inhibition |
| --- | --- |
| CCCCC(CC)COC(=O)c1ccccc1C(=O)OCC(CC)CCCC (stereo not given) | 5.06% |
| Cc1cc(O)ccc1Cl | -14.2% [at 57.5 µM] |
| C1CCC(NC2CCCCC2)CC1 | 9.89% [at 57.5 µM] |
| O=C(O)COc1nc(Cl)c(Cl)cc1Cl | -8.08% |
| C=CCC1=C(C)C(OC(=O)C2C(C=C(C)C)C2(C)C)CC1=O (stereo not given) | 8.22% |
| CC(C)Oc1cccc(NC(=O)c2ccccc2C(F)(F)F)c1 | -27.7% |
| O=[N+]([O-])/N=C1\NCCN1Cc1ccc(Cl)nc1 | 12.1% [at 57.5 µM] |
| Nc1ccc(Cl)cc1N | -25.5% |
| O=C(Nc1ccccc1-c1ccc(Cl)cc1)c1cccnc1Cl | -4.63% |
| Cc1ccc(Cl)c(O)c1 | 8.51% [at 57.5 µM] |
| CC(C)NCC(O)c1ccc([N+](=O)[O-])cc1 (stereo not given) | 0.682% [at 57.5 µM] |
| CCCCOC(=O)c1ccccc1C(=O)OCc1ccccc1 | 24.3% |
| COc1ccc(C(c2ccc(OC)cc2)C(Cl)(Cl)Cl)cc1 | -8.96% |
| CO/C=C(/C(=O)OC)c1ccccc1Oc1cc(Oc2ccccc2C#N)ncn1 | 49% |
| CCO/N=C(\CC)C1=C(O)CC(c2c(C)cc(C)cc2C)CC1=O (stereo not given) | -5.95% |
| CCOCCOC(C)=O | 7.79% |
| O=C(O)COc1ccccc1 | 4.2% [at 57.5 µM] |
| Fc1cc(Br)ccc1CBr | -3.27% [at 57.5 µM] |
| O=C(O)C(Cl)Cl | 9.5% [at 57.5 µM] |
| CCC(=O)O[C@@H]1C=C2CCC3C(CCC4(C)C3CC[C@@H]4OC(=O)CC)C2CC1 (stereo not given in full) | 2.62% [at 57.5 µM] |

— PubChem BioAssay (NCATS)
